# Experimental data: PubChem BioAssay (EPA / NIEHS)
# Records with an inconclusive call do not appear. Activity calls are given as the source filed them. How the source made its calls: active means hit-call score of the fitted dose curve at least 0.9, where 1 is the maximum; inconclusive means response in the unintended direction; inactive means score below 0.9.
# Target: human RAR-related Orphan Receptor gamma (RORg), RORC (gene 6097) (UniProt P51449)
# Test: ATG_RORg_TRANS: Attagene TRANS-FACTORIAL HepG2 Assay for human RAR-related Orphan Receptor gamma (RORg) (AID 2283011)
# Method: ATG_TRANS is a cell-based, multiplexed-readout assay that uses HepG2, a human liver cell line, with measurements taken at 24 hours after chemical dosing in a 24-well plate.ATG_RORg_TRANS is one of 30 assay component(s) measured or calculated from the ATG_TRANS assay. It is designed to make measurements of mRNA induction, a form of inducible reporter, as detected with fluorescence intensity signals by Reverse transcription polymerase chain reaction (RT-PCR) and Capillary electrophoresis technology.Data from the assay component ATG_RORg_TRANS was analyzed into 1 assay endpoint. This assay endpoint, ATG_RORg_TRANS, was analyzed in the positive analysis fitting direction relative to DMSO as the negative control and baseline of activity. Using a type of inducible reporter, measures of mRNA for gain-of-signal activity can be used to understand the reporter gene at the transcription factor-level as they relate to the gene RORC. Furthermore, this assay endpoint can be referred to as a primary readout, because this assay has produced multiple assay endpoints where this one serves a reporter gene function. To generalize the intended target to other relatable targets, this assay endpoint is annotated to the nuclear receptor intended target family, where the subfamily is orphan.
# Human liver HepG2 cells are transiently transfected with multiple reporter transcription units (MRTUs) in 6-well plates using FuGene 6 reagent (Roche; 3 ml FuGene/1 mg DNA). The MRTU constructs are regulated by a cis-regulating element (promoter). […] A major difference between the CIS and TRANS system is that in CIS activities of endogenous TFs are measured, whereas the TRANS assay evaluates changes in activities of exogenous, chimeric NR-Gal4 proteins. […] At the end of 24 hour incubation, total RNA was isolated using TriZol reagent (Invitrogen). The isolated RNA is then reverse-transcribed using oligo(dT) primer and Mo-MLV reverse transcriptase (Invitrogen) with DNAse I (Ambion) treatment for 30 min. The one-tenth of the produced cDNA was amplified by PCR using Taq DNA polymerase (Invitrogen) and two reporter sequence-specific primers. The PCR products were fluorescently labeled by primer extension with 6-arboxyfluorescein (6-FAM) 5'-labeled reporter sequence-specific primer (2 min at 95 C, 20 s at 68 C and 10 min at 72 C) and these products were digested with 5U of HpaI (New England Biolabs) for 2h at 37 C. The fragments were purified using Qiaquick PCR columns (Qiagen), analyzed on an ABI 3130xL genetic analyzer (Applied Biosystems) with peak positions identified by using a set of X-rhodamine (ROX)-labeled MapMarker1000 molecular weight standards (BioVentures). The raw capillary electrophoresis data was processed using Attagraph software (Attagene).
# Sequence of human RAR-related Orphan Receptor gamma (RORg), RORC (gene 6097) (P51449 whole entry, looked up): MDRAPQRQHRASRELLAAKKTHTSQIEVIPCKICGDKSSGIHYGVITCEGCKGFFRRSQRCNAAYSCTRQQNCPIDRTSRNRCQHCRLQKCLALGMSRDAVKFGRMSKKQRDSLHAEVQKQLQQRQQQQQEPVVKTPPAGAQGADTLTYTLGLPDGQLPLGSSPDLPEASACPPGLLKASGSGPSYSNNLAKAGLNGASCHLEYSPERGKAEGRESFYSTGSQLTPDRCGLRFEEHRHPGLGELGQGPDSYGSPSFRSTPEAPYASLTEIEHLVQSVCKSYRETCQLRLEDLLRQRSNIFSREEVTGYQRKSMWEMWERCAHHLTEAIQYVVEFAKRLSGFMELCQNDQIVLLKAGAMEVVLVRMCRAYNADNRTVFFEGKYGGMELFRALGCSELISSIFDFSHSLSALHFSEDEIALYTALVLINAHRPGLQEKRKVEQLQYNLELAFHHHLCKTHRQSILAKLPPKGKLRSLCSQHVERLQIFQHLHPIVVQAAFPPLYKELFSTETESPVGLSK
row,Structure (SMILES),outcome
1,Nc1c(Cl)cc([N+](=O)[O-])cc1Cl,inactive
2,CN(C)NC(=O)CCC(=O)O,inactive
3,CCCCOC(=O)[C@@H](C)Oc1ccc(Oc2ccc(C#N)cc2F)cc1,inactive
4,Cc1nn(-c2cc(NS(C)(=O)=O)c(Cl)cc2Cl)c(=O)n1C(F)F,inactive
5,CN1COCN(Cc2cnc(Cl)s2)C1=N[N+](=O)[O-],inactive
6,O=C(O)c1cc(Oc2ccc(C(F)(F)F)cc2Cl)ccc1[N+](=O)[O-],inactive
7,S=C1NCCN1,inactive
8,CNc1cnn(-c2cccc(C(F)(F)F)c2)c(=O)c1Cl,inactive
9,CCOP(=O)(OCC)Oc1cc(C)nc(C(C)C)n1,inactive
10,CCc1cnc(C2=NC(C)(C(C)C)C(=O)N2)c(C(=O)O)c1 (stereo not given),inactive
11,CC(C)=CC1C(C(=O)OCN2C(=O)C3=C(CCCC3)C2=O)C1(C)C (stereo not given),inactive
12,COP(=O)(OC)C(O)C(Cl)(Cl)Cl (stereo not given),inactive
13,COP(=O)(NC(C)=O)SC (stereo not given),inactive
14,Cc1ccn2nc(S(=O)(=O)Nc3c(F)cccc3F)nc2n1,inactive
15,Cc1cc(C2CC2)nc(Nc2ccccc2)n1,inactive
16,CCOP(=O)(NC(C)C)Oc1ccc(SC)c(C)c1 (stereo not given),inactive
17,O=[N+]([O-])c1cc(C(F)(F)F)c(Cl)c([N+](=O)[O-])c1Nc1ncc(C(F)(F)F)cc1Cl,inactive
18,C[N+]1(C)CCCCC1,inactive
19,CCOP(=S)(OCC)Oc1ccc2c(C)c(Cl)c(=O)oc2c1,inactive
20,CCCSP(=O)(OCC)Oc1ccc(Br)cc1Cl (stereo not given),inactive

row,Structure (SMILES),outcome
1,CC(Oc1cccc(Cl)c1)C(=O)O (stereo not given),inactive
2,CC(C)[C@H](C(=O)O[C@H](C#N)c1cccc(Oc2ccccc2)c1)c1ccc(Cl)cc1,inactive
3,CSc1nc(NC(C)C)nc(NC(C)C)n1,inactive
4,CCOP(=S)(OCC)Oc1ccc([N+](=O)[O-])cc1,inactive
5,CCC(CC)Nc1c([N+](=O)[O-])cc(C)c(C)c1[N+](=O)[O-],inactive
6,CC1(C(=O)Nc2ccc(O)c(Cl)c2Cl)CCCCC1,inactive
7,CCC(=NOC/C=C/Cl)C1=C(O)CC(C2CCOCC2)CC1=O (stereo not given),inactive
8,COP(=O)(OC)SCn1c(=O)oc2cc(Cl)cnc21,inactive
9,COc1cc(OC)nc(Sc2cccc(Cl)c2C(=O)O)n1,inactive
10,CNC(=O)ON=C(C)SC,inactive
11,C=C(C)[C@H]1Cc2c(ccc3c2O[C@@H]2COc4cc(OC)c(OC)cc4[C@@H]2C3=O)O1,inactive
12,CCCCOC(=O)c1ccccc1C(=O)O,inactive
13,CCC(=O)Nc1ccc(Cl)c(Cl)c1,inactive
14,CC(COc1ccc(Oc2ccccc2)cc1)Oc1ccccn1 (stereo not given),inactive
15,C#CC(C)(C)NC(=O)c1cc(Cl)cc(Cl)c1,inactive
16,CCOC(=O)COc1cc(-c2nn(C)c(OC(F)F)c2Cl)c(F)cc1Cl,inactive
17,CCNc1nc(Cl)nc(NC(C)(C)C#N)n1,inactive
18,CC(=NC#N)N(C)Cc1ccc(Cl)nc1,inactive
19,O=c1ccc(=O)[nH][nH]1,inactive
20,CC[C@H](C)[C@H]1O[C@]2(C=C[C@@H]1C)C[C@@H]1C[C@@H](C/C=C(\C)[C@@H](O[C@H]3C[C@H](OC)[C@@H](O[C@H]4C[C@H](OC)[C@@H](NC)[C@H](C)O4)[C@H](C)O3)[C@@H](C)/C=C/C=C3\CO[C@@H]4[C@H](O)C(C)=C[C@@H](C(=O)O1)[C@]34O)O2,inactive
